Reference: PubChem BioAssay AID932 (The Scripps Research Institute Molecular Screening Center, 2007)
Among all 200,000 compounds or so, about 5,100 (2.5%) were called active. The sample as a whole holds a higher share of actives than the screen did. A number with no mark means an inactive call.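 The calls were made as follows: active = activation above the screen-wide mean activation plus 3 SD (cut at about 130% in these data); inactive = the rest.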

Assay: potentiators of IFN-gamma driven STAT1 reporter – cell-based, HTS, luciferase reporter, primary screen (AID 932);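 also: raw ratio to IFN-gamma control signal so 100% means no change and 0% no light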
Conditions: NIH 3T3 STAT1-luciferase reporter, luminescence, at 5.5 µM, active compounds read high, 100% = IFN-gamma alone, no compound

Compound | activation (% of control)
CCCn1nc(C(=O)N2CCCc3ccccc32)c2ccccc2c1=O | 97.4%
O=c1c2c(nc3n1CCCCC3)sc1c(O)cccc12 | 104%
CC(=O)Nc1ccc(NC(=S)NC(=O)/C=C/c2ccccc2)cc1 | 87.3%
COc1ccc(N2CCN(C(=O)COc3ccc4c(C)cc(=O)oc4c3)CC2)cc1 | 93.8%
Cc1noc(C)c1/C=N/Nc1ccc2ccccc2n1 | 157% (active)
O=C(N/N=C/c1ccc2c(c1)OCO2)C(=O)N1CCCC1 | 132% (active)
CC(C)C(O)C1CCN(Cc2nc(Cc3ccccc3Cl)no2)CC1 (configuration not stated) | 105%
COc1cc(C(=O)OCc2ccc([N+](=O)[O-])cc2)cc(OC)c1OC | 104%
Cc1cccc(C)c1N1CCN(S(=O)(=O)N2CCCCC2)CC1 | 96.7%
CCC(CC)c1nnc(NC(=O)c2nn(C)c(=O)c3ccccc23)s1 | 102%
O=C(Nc1ccc(Br)cn1)c1ccc([N+](=O)[O-])cc1Cl | 142% (active)
CCCC(=O)N1c2ccc(-c3csc(N)n3)cc2CC1C (configuration not stated) | 150% (active)
CCN(CC)C(=O)CSc1nc2ccccc2o1 | 110%
COCc1c(C(=O)OCc2c(C)noc2C)oc2ccccc12 | 100%
COc1ccc(S(=O)(=O)N2CCCCCC2)cc1C(=O)OCC(=O)Nc1cc(C)on1 | 97%
COc1cccc(CNC(=O)CCC2CCCN(C(=O)c3ccoc3C)C2)c1 (configuration not stated) | 105%
c1ccc2[nH]c(-c3nc4ccccc4[nH]3)nc2c1 | 146% (active)
COc1ccc2c(c1)CC[C@@H]1[C@@H]2CC[C@]2(C)C(=O)CC[C@@H]12 | 106%
COc1ccc(/C=C/C(=O)Nc2cccnc2)cc1OC | 112%
Cc1cc(C)nc(NNC2=CC(=O)CC(C)(C)C2)n1 | 115%
Cc1ccc(OCC(=O)NC(C)c2ccccc2)c([N+](=O)[O-])n1 (configuration not stated) | 117%
Cc1cc(C(=O)NCCCc2ccccc2)no1 | 110%
N#C/C(=C1\CCCN1)c1nc(-c2ccccc2)cs1 | 105%

Compound | activation (% of control)
CC(=O)c1cccc(NC(=O)[C@@H](NC(N)=O)C(C)C)c1 | 98.5%
CNC(=O)CSc1nnnn1-c1ccc(C)cc1C | 97.7%
CC(C)CCN1CCN(Cc2ccc(C(F)(F)F)cc2)CC1CCO (configuration not stated) | 100%
COc1ccc(Br)cc1CN(C)CC(=O)Nc1cc(Cl)cc(Cl)c1 | 105%
CCn1c(CSc2nc(C)cc(C)n2)nnc1SCC(N)=O | 103%
c1ccc(-c2[nH]ncc2-c2nc3ccccc3[nH]2)cc1 | 89.6%
O=C(NCCc1c[nH]c2ccccc12)C(=O)NCC1CCCO1 (configuration not stated) | 109%
CCc1ccc(NC(=O)N2CCN(c3ccccc3)CC2)cc1 | 109%
CCCCCC(=O)Nc1ccc(S(=O)(=O)Nc2ccc(Cl)nn2)cc1 | 102%
COc1ccc(/C=C/C(=O)Nc2ccc(C34CC5CC(CC(O)(C5)C3)C4)cc2)cc1OC | 141% (active)
CCc1ccc(C2N3CC4([N+](=O)[O-])CN2CC([N+](=O)[O-])(C3)C4(C)C)cc1 (configuration not stated) | 90.6%
CCNC(=O)CC1C(=O)N(c2ccc(OC)cc2)C(=S)N1CCc1ccncc1 (configuration not stated) | 105%
CC(/C=N/NC(=O)c1cc(-c2ccc3ccccc3c2)n[nH]1)=C\c1ccco1 | 131% (active)
Cc1ccc(C(=O)Nc2ccc(C)c(S(=O)(=O)N(C)C)c2)s1 | 141% (active)
Cc1nc2nc[nH]n2c(=O)c1C/C=C/c1ccccc1 | 102%
CO/N=C(\N)c1ccc([N+](=O)[O-])cc1 | 97.7%
OC1CCCN(c2ncnc3c2nnn3Cc2c(F)cccc2Cl)C1 (configuration not stated) | 102%
CCN(/N=C/c1ccccc1)c1cc(=O)n(C)c(=O)[nH]1 | 98.7%
O=C(CSc1nnc(-c2ccco2)n1Cc1ccccc1)NC(=O)NCc1ccco1 | 101%
COc1ccc(/C=N/NC(=O)Cn2cc(C(F)(F)F)ccc2=O)cc1 | 97.9%
Cc1ccc(NC(=O)c2oc(=O)c3ccccc3c2-c2ccccc2)c(C)c1 | 97.1%
C=C(C)CSc1nc(N)c2c3c(sc2n1)CCC3 | 135% (active)
CS(=O)(=O)n1nc(-c2ccccc2)nc1NCc1ccco1 | 102%

Compound | activation (% of control)
Cc1ccc(NCc2n[nH]c(=S)n2-c2ccccc2)cc1Cl | 114%
N/C(=N\OC(=O)N1c2ccccc2Sc2ccccc21)c1ccc(Br)cc1 | 92.7%
CCCOc1ccc(C(=O)NCCc2ccccc2)cc1 | 76.1%
Cc1cc(C(=O)Nc2ccccc2N2CCOCC2)c2ccccc2n1 | 102%
CCOC(=O)N1CCN(c2cc(C)c([N+](=O)[O-])cc2F)CC1 | 77.6%
CCOC(=O)c1c(C)n(C)c2ccc(OC)c(NS(=O)(=O)CC)c12 | 111%
CCN1CCC2(CC1)N=C(c1ccc(F)cc1)C(=S)N2C(=O)c1ccc(C)cc1 | 111%
CCNC(=O)N1c2ccccc2Sc2ccccc21 | 98%
Cc1ccc(NC(=S)NC(=O)c2ccc(-c3ccccc3)cc2)c(C)c1 | 92%
O=C(Nc1ccccc1)c1cc2ccccc2[nH]1 | 137% (active)
Cc1ccc(C)n1NC(=O)c1ccc([N+](=O)[O-])cc1 | 97.7%
Cc1cc(NC(=O)c2cnn3cccnc23)n(-c2ccccc2)n1 | 89.3%
C/C(=N/Nc1ccc(Cl)cc1)c1cnnc(-c2ccccc2)n1 | 99.5%
O=C(Nc1ccccc1Cl)c1ccc2nsnc2c1 | 133% (active)
CCc1ccc(CN(C)C(=O)CCc2nnc(-c3ccc(-c4ccccc4)cc3)o2)nc1 | 93.4%
Nc1nnnn1CC(=O)N/N=C/c1ccc(-c2cccc(Cl)c2)o1 | 94.7%
CN(C)CCCCCN(C)Cc1cc2ccccc2o1 | 91.6%
CCn1cc(CN2CCCC(CNS(=O)(=O)Cc3ccccc3)C2)cn1 (configuration not stated) | 89.7%
COc1ccccc1Nc1ncnc2c1oc1ccccc12 | 137% (active)
CC(C)(C)NC(=O)Cn1nnc(-c2ccccc2Cl)n1 | 142% (active)
O=C(Nc1ccncc1)c1c(F)cccc1F | 105%
